Among the data in PubChem BioAssay AID463173 (ICCB-Longwood Screening Facility, Harvard Medical School, 2010) are survival values, retold here.

About 4,300 (8.3%) of roughly 52,000 compounds were called active. Shown is part of a subset that was picked to be rich in actives. Unmarked numbers belong to inactive results. Cut-off read from the data, not from the text of the source: active = survival mostly below about 52% (no sharp cut-off); inactive = mostly above about 56%.

In the experiment the test system is DeltatarO mutant. As to the kind of experiment: growth inhibition of S. aureus wild type versus tarO mutant, primary screen, teichoic acid synthesis inhibitors, RN4220, OD600 (AID 463173). To be noted: OD600, 18 h, active compounds read low, screened at 18.75 µg/mL (by protocol).
As for `CCOc1ccc(NC(=O)CC2C(=O)N(c3ccc(OC)cc3)C(=O)N2C2CCCCC2)cc1` (stereo not drawn), the survival was 110%.
Then `O=C(Nc1onc2c1CCCC2)c1ccccc1`, with 105%; and `CCn1c(C(=O)Nc2ccccc2C(=O)OC)cc2sc(Cl)cc21`, with 31% (active); and `CCCCN(CC)CCCNC(=O)c1cc2c(-c3ccc(OC)c(OC)c3)nn(C)c2s1`, with 140%.
For `COCCNC(=O)CSc1nc2ccccc2nc1Cc1ccc(C)cc1` the value was 78%; for `Cc1ccc(Cl)cc1N1CCN(C(=O)C2CCN(S(=O)(=O)c3c(C)noc3/C=C/c3ccccc3F)CC2)CC1`, 72%; for `Cc1ccc(NC(=O)c2ccc(CN3CC(=O)N4CCCCC4C3=O)cc2)cc1` (stereo not drawn), -5% (active).
For `Cc1ccc(S(=O)(=O)Nc2ccc3c(c2)CCCN3C(=O)c2cccs2)cc1C` the value was 70%.
For the compound `COc1ccccc1Nc1nc(-c2ccccc2F)nc2ccccc12`, the survival is 73%.
Then `CCn1c(=O)cc(OCC(=O)Nc2ccc(C)c(F)c2)c2ccccc21`, with 60%; and `COc1cccc(C(=O)N2CCN(CCc3ccncc3)CC2)c1`, with 87%; and `CCc1ccc(C(=O)CC2(O)C(=O)N(CCc3ccccc3)c3ccc(Cl)cc32)cc1` (stereo not drawn), with 19% (active).
For `CC1CCc2c(sc3nnn(CC(=O)Nc4ccccc4Cl)c(=O)c23)C1` (stereo not drawn) the value was 71%; for `COc1cc(Cl)c(C)cc1NC(c1ccccc1)c1nnc(-c2ccccc2Cl)o1` (stereo not drawn), 69%; for `CCn1ccc2cc(S(=O)(=O)N3CCCN(C(=O)Nc4cccc(SC)c4)CC3)ccc21`, 47% (active).
Then `CCOc1ccc(-c2nnc(SCC(=O)Oc3ccccc3)o2)cc1`, with 71%; and `Oc1c(Br)cc(Br)cc1-c1nc2ccccc2s1`, with 126%; and `CC(=O)N1CCCc2cc(S(=O)(=O)N3CCCC(C(=O)Nc4cccc(F)c4)C3)ccc21` (stereo not drawn), with 87%.
As to `CCOc1cc(C(=O)NCC(c2ccc(N(C)C)cc2)N2CCOCC2)cc(OCC)c1OCC` (stereo not drawn), the survival is 101%.
In the case of `O=S(=O)(Nc1ccc(O)c(Sc2nc3ccccc3s2)c1)c1cc(Cl)ccc1Cl`, the survival was -8% (active).
For `Nc1n[nH]c2nc(C(F)(F)F)cc(=O)n12` the value was 62%.
Then `Cc1ccc(C(=O)c2cn(Cc3cccc(Cl)c3)c3nc(C)ccc3c2=O)cc1`, with 60% (active); and `Cc1ccc(-n2ncc(C(=O)NCc3ccc4c(c3)OCO4)c2C2CCN(C(=O)OC(C)(C)C)CC2)c(C)c1`, with 92%.
For `O=C(CCc1ccccc1)NN1C(=O)c2ccccc2C1=O` the value was 61%; for `CCOc1ccc2nc(N3CCCC(C(=O)NCCc4ccc(SC)cc4)C3)sc2c1` (stereo not drawn), 91%.
As for `O=C(CCSCc1cnn(-c2ccccc2)c1-n1cccc1)NCc1ccccc1Cl`, the survival was 54% (active).
Take `CCCCCc1ccc(-c2ccc(C(=O)Oc3ccc(C(=O)OC)cc3)cc2)nc1`: the survival is 71%.
Then `COc1ccc(NCc2nnc3n2CCCCC3)c(OC)c1`, with 100%.
Then `COC(=O)C1CC(=O)N(c2ccccc2)C1` (stereo not drawn), with 72%; and `CCCOc1ccc(NC(=O)CC2C(=O)N(c3ccc(C)cc3)C(=O)N2C2CCCC2)cc1` (stereo not drawn), with 67%; and `COc1cccc(C2C(C(N)=O)=C(C)Nc3ncnn32)c1` (stereo not drawn), with 71%.
For `O=C(Nc1cc(F)ccc1F)C1COc2ccccc2C1` (stereo not drawn) the value was 69%; for `COc1ccc(-n2c(CCC(=O)O)ccc2-c2ccccc2)c(OC)c1`, 47% (active); for `O=C(NCc1cccn1Cc1ccccc1)Nc1ccc(Br)cc1F`, 66%.
In the case of `COc1cc2ccccc2cc1C(=O)Nc1ccc2oc(-c3ccc(Cl)cc3)nc2c1`, the survival was 59%.
Regarding `COc1ccc2c(CNCc3cccs3)c(C(=O)O)n(Cc3ccc(C)cc3)c2c1`, the survival was 77%.
Then `Cc1ccc(Cn2c(=O)n(Cc3ccccc3)c(=O)c3oc4ccccc4c32)cc1`, with 69%; and `O=C(CSc1c2c(nc3ccc(Cl)cc13)CCCC2)N1CCCCC1`, with 22% (active).
For `CC(C)OCCCNc1ncnc2sc3c(c12)CCCC3` the value was 42% (active); for `COc1ccc(-c2cc(C(F)(F)F)nc(NCCc3ccccc3)n2)cc1`, 1% (active).
For `Cc1ccccc1CNC(=O)c1oc2c(c1C)-c1nn(Cc3ccc(Cl)cc3)cc1CC2` the value was 73%; for `O=C(COc1ccccc1F)Nc1ccc(-c2nc3ccccc3s2)cc1`, 67%.
As to `CCc1ccc(C(c2ccccc2)c2c[nH]c3ccc(C)cc23)s1` (stereo not drawn), the survival was 69%.
Then `COc1cc(OC)c(NC(=O)CN2C(=O)CCn3nc(-c4cccn4C)cc32)cc1Cl`, with 90%; and `COc1cc(OC)c(NC(=O)N2CCSc3ccccc32)cc1Cl`, with 74%.
For `CCOc1ccc(-n2c(CC)nc3c(cnn3-c3ccc(Cl)cc3)c2=O)cc1` the value was 46%; for `O=C(c1ccc(F)cc1)C1CCN(S(=O)(=O)c2ccc(F)cc2)CC1`, 95%; for `COc1ccc(NC(=O)Cn2c(=O)c3cccn3c3ccccc32)cc1`, 49%.
Regarding `CCN(C(=O)Cn1cc(C(=O)c2ccc(F)cc2)c(=O)c2ccc(C)nc21)c1cccc(C)c1`, the survival was 71%.
Then `Cc1cc(C)cc(OCC(=O)N(Cc2ccco2)Cc2ccccc2Cl)c1`, with 73%.
Then `Cc1ccc(-n2nc3c(N4CCC(C(=O)N5CCCCC5)CC4)nnc(C)c3c2C)cc1`, with 85%; and `C=C(C)CSc1nc2sc3c(c2c(=O)n1CCCC)CCCC3`, with -3% (active); and `COC(=O)c1sc2nc3ccccc3cc2c1N`, with 93%.
For `CCOc1cc(CNC(=O)C2COc3ccccc3C2)cc(OCC)c1OCC` (stereo not drawn) the value was 69%; for `CCOc1ccccc1NC(=O)N1c2ccccc2Sc2ccccc21`, 55%; for `O=C(Cn1c(=O)sc2ccccc21)OCc1ccccc1`, 83%.
For the compound `COc1cc2c(-c3ccccc3Cl)nc3c(c(C)nn3-c3ccccc3)c2cc1OC`, the survival is 57%.
Then `O=S(=O)(Nc1ccc(-c2ccc(N3CCCC3)nn2)cc1)c1ccc(OC(F)(F)F)cc1`, with -4% (active).
